For 40 molecules, growth results are on record in PubChem BioAssay (NCI).

“And” between values parts separate entries of the source, which are not always exact repeats. Identical values can stand only once. About 83,000 compounds went through this panel and 20% of them were active in at least one assay; those are over-represented in the sample as a whole.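 48-hour exposure, single concentration, 96-well plates; percent growth endpoint where 0 means no net growth. Active: below 10.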 Values without a mark were called inactive. The source made the active and inactive calls.

The assay deals with MDA-MB-468 breast. The assay can be described thus: NCI-60 one-dose screen, 48 h (100 = growth as untreated, 0 = no growth, -100 = all killed). Conditions: 10 µM unless noted.
For `COC(=O)CCc1c(/C=C2\N=C(c3ccc[nH]3)C=C2OC)[nH]c(C)c1C(=O)OCc1ccccc1`, the growth was 28.5%.
The value for `CCc1cnc2ccccc2c1/C=C/c1ccc(N(C)C)cc1` was 24.9%; that for `CCc1nc(C)cn1C(=O)OCc1nc2nc(Cl)nc(N3CCOCC3)c2[nH]1` was -54.6% (active); that for `COc1ccc(-c2cc(-c3cc(OC)ccc3OC)nc(SCC(=O)c3ccccc3)c2C#N)cc1` was 106%.
The value for `CC[C@@H](C(=O)[C@@H](C)[C@@H](O)[C@H](C)[C@@H]1O[C@@H]([C@@H](CC)C(=O)ONC(=O)c2ccccc2O)CC[C@@H]1C)C1O[C@]2(C=CC(=O)[C@]3(CC[C@@](C)([C@H]4CC[C@](O)(CC)[C@H](C)O4)O3)O2)[C@H](C)C[C@@H]1C` (stereo not given in full) was 16.4%.
Consider `COc1cc(OC)cc(C(=O)Nc2cccc(C#Cc3cccc4[nH]nc(N)c34)c2)c1`, for which the growth is 31.8%.
With `N#C/C(=C\N1C(=O)/C(=C/c2cccc([N+](=O)[O-])c2)SC1=S)c1nc2ccccc2s1`, the growth was 81.7%.
For the molecule `OC(c1ccccc1)C(NC(Cc1ccccc1)c1ccccc1)c1ccccc1` (stereo not given), the growth is 89.3%.
In the case of `COc1cc(C2=NN(C=O)C(c3cccc(Nc4ccnc5cc(C(F)(F)F)ccc45)c3)C2)cc(OC)c1OC` (stereo not given), the growth was 42.8%.
Take `Cc1ccc(Cc2cnc(NC(=O)/C=C/c3cccc(C)c3)s2)cc1`: the growth is 1.34% (active).
As to `CC1CC(O)CC(C)(C)C1` (stereo not given), the growth is 108%.
Consider `COc1cc([C@@H]2c3cc4c(cc3[C@H](O)[C@H]3COC(=O)[C@@H]23)OCO4)cc(OC)c1OC`, for which the growth is -1.25% (active) and -3.58% (active).
The value for `Clc1ccc2oc3c(NCCCn4ccnc4)c4ccccc4nc3c2c1` was 51.6%; that for `Clc1ccc(-c2nnc(Cn3ccnc3)o2)cc1` was 104%; that for `COc1cc2cc(NCc3ccc(Cl)cc3)nc(C)c2cc1OC` was 63.4%.
`CN1CCN(c2cc(F)c(NC3=C(Cl)C(=O)c4ncccc4C3=O)c(F)c2)CC1`: the growth is -73.9% (active).
`O=C(Nc1ccc(Oc2cccc(F)c2)c(Cl)c1)c1cccnc1`: the growth is -9.22% (active).
`C=C(C[C@](O)(C(=O)/C=C/c1ccc(Cl)cc1)C(=O)OC)c1ccccc1`: the growth was 69.5%.
Take `Clc1cccc(Nc2ncnc3ccc(-c4cncc(-n5cnnn5)c4)cc23)c1`: the growth is -31.6% (active).
Consider `Cc1cc(C)c(C(=O)OC(C)CNC2CCCCC2)c(C)c1` (stereo not given), for which the growth was 103%.
Turning to `CCOC(=O)c1c(C(F)(F)F)n([O-])c2ccc(OC)cc2[n+]1=O`, the growth is -22.2% (active).
On to `Cc1ccc(-c2cc(-c3cccc4ccccc34)n3c(n2)nc2ccccc23)cc1`, for which the growth is 70.4%.
With `S=C(NCc1ccccc1)NCc1ccccc1`, the growth is 101%.
The value for `Cc1ncc(C(=O)Nc2ccc(CN3CCN(C)CC3)c(C(F)(F)F)c2)cc1C#Cc1cnc(N)cc1C#N` was 68.2%; that for `CCn1c(Cc2ccccc2Nc2c(Cl)cccc2Cl)nnc1SCC(=O)Nc1cccc(OC)c1` was 75%; that for `COc1ccc2c3ccnc(C(F)(F)F)c3n(CCCCN)c2c1` was 33.7%.
As to `CC(=O)OCC1CCCO1` (stereo not given), the growth was 105%.
In the case of `CCN1CCN(c2nc(NNC(=O)Cc3ccccc3)nc(N3CCN(C(c4ccccc4)c4ccccc4)CC3)n2)CC1`, the growth is 12.2%.
Take `COc1cccc(NC(=O)Nc2ccc(Oc3ncnc4[nH]c(C)c(C)c34)cc2)c1`: the growth is 125%.
`CCCn1c2cc(OCc3cn(-c4ccc(Cl)cc4)nn3)ccc2c2ccnc(C)c21`: the growth is 38.9%.
Regarding `COc1cc(Oc2cc(-c3cccnc3)ccc2NC(=O)Nc2ccc(F)cc2F)cc(OC)c1OC`, the growth was 97.7%.
On to `COc1cc2nc(Cl)nc(Nc3cccc(C4=Nc5c(N)nc(N)nc5NC(c5ccc(Cl)cc5)C4)c3)c2cc1OC` (stereo not given), for which the growth is 27.5%.
With `O=c1oc2ccc(Cl)cc2c(=O)n1-c1cc(C(F)(F)F)cc(C(F)(F)F)c1` the figure was -8.67% (active).
Turning to `NC1C(N)C(N)C1N` (stereo not given), the growth is 122%.
With `CCOC(=O)C1=C(C)N=C2Sc3cc(OC(F)(F)F)ccc3N2[C@H]1c1ccccn1` the figure was 29.1%.
Consider `O=C1CNc2cc(Cl)ccc2N1`, for which the growth is 117%.
With `CC(=O)n1c2ccccc2c2ccccc21` the figure was 105%.
`O=C1N[C@@H]2NC(=[N+]3CCOCC3)N[C@@H]2N1`: the growth is 99.6%.
With `O=[N+]([O-])c1cccc(C2CC(c3ccccc3)=Nc3ccccc3S2)c1` (stereo not given) the figure was 86.4%; with `CC1NC(C)c2ccc3ccccc3c2O1` (stereo not given), 109%.
